Structures are written as SMILES. “And” between values parts separate entries of the source, which are not always exact repeats. Equal values may be shown once. Unmarked numbers belong to inactive results. Inconclusive results are not listed. The source made the active and inactive calls. Unless noted, calls come from the whole dose curve; as a rule, active = well fitted curve in the direction sought with a large enough effect in the repeat runs; inconclusive = weak or mixed curves; inactive = no such curve, though single readings can be large; an effect the other way counts as inactive or inconclusive.

Experiment [1] can be described thus: qHTS assay to identify small molecule agonists of H2AX (AID 1224845; active = well fitted activation curve with a large enough effect in the signal ratio in the repeat runs, not every such curve was filed as active; the % refers to the signal ratio; note: potency is the fitted concentration of half-maximal effect). Put shortly:
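Wild-type CHO-K1 cells plated overnight, then exposed 3 hr at 37C to compounds at 15 concentrations (0.76% DMSO). Lysed, then HTRF anti-pH2AX(S139)-cryptate/anti-H2AX-d2 detection after 24 hr at room temperature; emissions 665 and 620 nm.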
Background: Quantitative high-throughput screening tests each substance at several concentrations.

Experiment [2] is described as follows: qHTS assay to identify small molecule agonists of H2AX - cell viability counter screen (AID 1224847; calls by dose curve; note: nearly all actives have a fitted effect of over 30% in size; note: potency is the fitted concentration of half-maximal effect). Put shortly: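 Wild-type CHO-K1 cells (10% FBS medium) were plated overnight at 37C, exposed to compounds at 15 concentrations for 3 hr at 37C (0.76% DMSO final), and viability was read as CellTiter-Glo luminescence after 30 min at room temperature.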
Experiment [3] can be described thus: qHTS assay to identify small molecule antagonists of the estrogen related receptor (ERR) signaling pathway from Tox21 library (AID 1224848). Note: nearly all actives have a fitted effect of over 50% in size. Note: potency is the fitted concentration of half-maximal effect. Summed up: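 Cells: ERR line, 2,000/well; 6 h preincubation 37 C/5% CO2. Cpd in DMSO via pin tool; 18 h, 37 C. ONE-Glo, 30 min RT, luminescence.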
The nature of experiment [4]: qHTS assay to identify small molecule agonists of the estrogen related receptor (ERR) signaling pathway from Tox21 library (AID 1224849; calls by dose curve; note: nearly all actives have a fitted effect of over 15% in size). To be noted: ERR reporter cell line, ONE-Glo luciferase, 18 h; at 92.4 µM (top of the series) unless noted. Put shortly: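 ERR cells, 6 h pre-incubation 37 C/5% CO2; cpd in DMSO pinned; 18 h 37 C; ONE-Glo added, 30 min RT; luminescence read. Agonist mode, qHTS.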

The nature of experiment [5]: qHTS RealTime-Glo MT Cell Viability Assay in HepG2 cells - 24 hour (AID 1224867). Note: nearly all actives have a fitted effect of over 50% in size. Note: potency is the fitted concentration of half-maximal effect. Put shortly: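 HepG2 cells (600/well) were dispensed with RealTime-Glo reagents, incubated 5 h at 37 °C, then treated with compounds in DMSO for up to 40 h. Nonlytic NanoLuc luminescence reflecting viable cells was read at each stated time point.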
The nature of experiment [6]: qHTS RealTime-Glo MT Cell Viability Assay in HEK293 cells - 32 hour (AID 1224868). Note: nearly all actives have a fitted effect of over 50% in size. Note: potency is the fitted concentration of half-maximal effect. Summed up:
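HEK293 cells seeded with NanoLuc/prosubstrate reagent, rested 5 h at 37 C, then dosed and kept at 37 C up to 40 h. Nonlytic real-time luminescence from viable cells read at 0, 8, 16, 24, 32 and 40 h.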

A short description of experiment [7]: A CellTox Green Cytotoxicity Assay to monitor cytotoxicity in HEK293 cells - 0 hour (AID 1224869). Note: nearly all actives have a fitted effect of over 50% in size. Summed up:
(§1)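 Nonlytic real-time cytotoxicity: HEK293 + CellTox Green reagent plated, 5 h preincubation, pintool compound addition (23 nL in DMSO), 37 C for 40 h, fluorescence measured at successive time points.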

Experiment [8] is described as follows: qHTS RealTime-Glo MT Cell Viability Assay in HepG2 cells - 40 hour (AID 1224870). Note: nearly all actives have a fitted effect of over 50% in size. Note: potency is the fitted concentration of half-maximal effect. Put shortly: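 HepG2 cells mixed with RealTime-Glo MT reagents (NanoLuc plus cell-permeant prosubstrate) were seeded at 600 cells/well, incubated 5 h at 37 C/5% CO2, then pinned with compounds in DMSO; nonlytic luminescence tracked viability during 40 h treatment.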
The nature of experiment [9]: A CellTox Green Cytotoxicity Assay to monitor cytotoxicity in HEK293 cells - 40 hour (AID 1224871). Note: nearly all actives have a fitted effect of over 45% in size. Note: potency is the fitted concentration of half-maximal effect. Put shortly:
as §1
% is set by controls: 0 for no effect and ±100 for the full control effect.

For the molecule `Cc1[nH]cnc1C[C@H]1CCc2c(C)c3ccccc3n2C1=O`, the Potency entry in experiment [1] and in experiment [7] was “inactive” throughout. Moreover, the Potency in experiment [2] is 87.6 µM (active); in experiment [3], 26.6 µM (active); in experiment [5] it was 38 µM (active); in experiment [6], 23.9 µM (active); in experiment [8] it was 42.6 µM (active); in experiment [9], 47.8 µM (active). In addition, the activity change, positive = activation in experiment [4] was -63.7%.

In the case of `Cc1cc(CCN2CCN(c3nsc4ccccc34)CC2)cc2c1NC(=O)CC2(C)C`, the Potency entry in experiment [1] and in experiment [7] was “inactive” throughout. The Potency was 113 µM (active) in experiment [2]; 5.45 µM (active) in experiment [3]; 54.9 µM (active) in [5]; 7.76 µM (active) in experiment [6]; 49 µM (active) in experiment [9]. In addition, in [4], the activity change, positive = activation is -74.7%.

Turning to `C[C@H](CCC(=O)O)[C@H]1CC[C@H]2[C@@H]3CC[C@@H]4C[C@H](O)CC[C@]4(C)[C@H]3CC[C@]12C`, the Potency was 89.4 µM (active) and 56.6 µM (active) in [1]; 100 µM (active) and 80 µM (active) in experiment [2]. Also, the Potency result in experiment [3], in experiment [5], in experiment [6], in experiment [8] and in experiment [9] was “inactive” each time. In experiment [4], the activity change, positive = activation was -9.3% and -27.2%.

In the case of `CCCC1O[C@@H]2C[C@H]3[C@@H]4CCC5=CC(=O)C=C[C@]5(C)[C@H]4[C@@H](O)C[C@]3(C)[C@]2(C(=O)CO)O1` (stereo partly specified), the Potency result in experiment [1], in experiment [2], in [5], in [7], in [8] and in [9] was “inactive” in each case. Also, the Potency is 27.3 µM (active) and 34.4 µM (active) in experiment [3]; 24.6 µM (active) and 43.6 µM (active) in experiment [6]. Moreover, in experiment [4], the activity change, positive = activation was -61.9% and -49.1%.

In the case of `CC(C)(C)C(=O)OCOC(=O)[C@@H]1N2C(=O)[C@@H](NC(=O)[C@H](N)c3ccccc3)[C@H]2SC1(C)C`, the Potency entry in experiment [1], in [2], in experiment [3], in [5], in experiment [6] and in experiment [7] was “inactive” in each case. In addition, the Potency entry in experiment [8] and in [9] was “inactive” throughout. Besides, in experiment [4], the activity change, positive = activation was 0.778% [at 42.5 µM].

For `Cc1cc(O)c(C(C)(C)C)cc1C(C)(C)C`, the Potency in [1] is 89.8 µM (active); in experiment [2], 50.5 µM (active); in experiment [3], 61.1 µM (active); in experiment [5], 43.6 µM (active); in experiment [6] it was 17.4 µM (active); in experiment [9], 24.5 µM (active). Besides, the activity change, positive = activation in experiment [4] was -68.9%. Moreover, the Potency entry in experiment [7] is “inactive”.

Consider `C[n+]1cc2c3c(ccc2c2ccc4cc5c(cc4c21)OCO5)OCO3`, for which the Potency was 0.956 µM (active) in experiment [1]; 0.852 µM (active) in experiment [2]; 2.91 µM (active) in [3]; 0.827 µM (active) in experiment [5]; 0.522 µM (active) in experiment [6]; 1.04 µM (active) in [8]. Moreover, the Potency in experiment [9] was 0.465 µM (active). In addition, in [4], the activity change, positive = activation is -68.3% [at 19 µM]. Further, the cytotoxicity in [7] was -9.5% [at 15.8 µM].

Regarding `CC[C@H]1O[C@]2(CC[C@@H]1C)C[C@@H]1C[C@@H](C/C=C(\C)C[C@@H](C)/C=C/C=C3\CO[C@@H]4[C@H](O)C(C)=C[C@@H](C(=O)O1)[C@]34O)O2`, the Potency in experiment [1] was 44.6 µM (active); in experiment [2], 50 µM (active); in experiment [3], 30.4 µM (active); in experiment [5], 43.3 µM (active); in [6], 24.3 µM (active); in [8], 43.3 µM (active). Besides, in [9], the Potency was 43.3 µM (active). For the same molecule, the activity change, positive = activation in [4] was -67.4%. For the same molecule, the Potency result in experiment [7] was “inactive”.

As to `O=c1[nH]sc2ccccc12`, the Potency result in experiment [1] and in [7] was “inactive” in each case. Further, the Potency in [2] is 101 µM (active); in experiment [3], 43.3 µM (active); in [5] it was 21.9 µM (active); in experiment [6], 30.9 µM (active); in [8], 21.9 µM (active); in experiment [9], 54.9 µM (active). Besides, in [4], the activity change, positive = activation is -73.9%.

Regarding `CCc1cc(Cc2cc(CC)cc(C(C)(C)C)c2O)c(O)c(C(C)(C)C)c1`, the Potency in [1] is 50.5 µM (active); in experiment [2], 31.8 µM (active); in experiment [3] it was 30.6 µM (active); in experiment [5] it was 49 µM (active); in experiment [6] it was 19.5 µM (active); in [8], 54.9 µM (active). The Potency in experiment [9] was 54.9 µM (active). Also, the activity change, positive = activation in experiment [4] was -75.4%. Moreover, the Potency result in experiment [7] is “inactive”.

Turning to `OCCN1CCN(CC/C=C2/c3ccccc3Sc3ccc(C(F)(F)F)cc32)CC1`, the Potency result in experiment [1] and in [7] was “inactive” in each case. Also, the Potency in experiment [2] is 55.2 µM (active); in experiment [3], 29.8 µM (active); in [5] it was 21.3 µM (active); in experiment [6], 19 µM (active); in experiment [8], 15.1 µM (active); in experiment [9] it was 26.8 µM (active). Besides, in experiment [4], the activity change, positive = activation is -67.6% [at 42.5 µM].

Regarding `C[C@@H](NCCCc1cccc(C(F)(F)F)c1)c1cccc2ccccc12`, the Potency in [1] was 49.2 µM (active); in experiment [2] it was 49.2 µM (active); in experiment [3], 26.6 µM (active); in experiment [5], 16.9 µM (active); in experiment [6] it was 23.9 µM (active); in experiment [8], 15.1 µM (active). Further, in experiment [4], the activity change, positive = activation is -58.9% [at 42.5 µM]. Moreover, the Potency entry in experiment [7] was “inactive”.

As to `CCCCCCCCCCCCc1ccc(O)cc1`, the Potency in experiment [1] was 56.6 µM (active); in [2], 45 µM (active); in experiment [3], 54.5 µM (active); in experiment [5] it was 49 µM (active); in [6] it was 43.6 µM (active); in [8], 54.9 µM (active). The activity change, positive = activation in experiment [4] is -63.6%. Moreover, in experiment [7], the Potency result is “inactive”.

Turning to `C=CC(=O)OCC(CO)(COC(=O)C=C)COC(=O)C=C`, the Potency in experiment [1] is 14.2 µM (active); in experiment [3] it was 8.66 µM (active) and 13.7 µM (active); in [5], 11 µM (active) and 12.3 µM (active); in experiment [6] it was 3.48 µM (active); in experiment [8], 12.3 µM (active) and 19.5 µM (active); in experiment [9] it was 2.76 µM (active) and 9.77 µM (active). In addition, the Potency entry in experiment [2] and in experiment [7] was “inactive” throughout. The activity change, positive = activation in [4] was -68.9% and -80.3%.
